Consider 40 compounds from PubChem BioAssay (Tox21).

The source made the active and inactive calls. Calls follow the shape of the dose curve; as a rule, active = well fitted curve in the direction sought with a large enough effect in the repeat runs; inconclusive = weak or mixed curves; inactive = flat fitted curve, though single readings scatter.
% is scaled to controls: 0 for no effect and ±100 for the full control effect.

This assay in a line: qHTS assay to test for compound auto fluorescence at 590 nm (red) in HEK293 cells (AID 720679). As to conditions: red autofluorescence 540/590 nm; series mostly up to 91.3 µM. An excerpt: National Center for Advancing Translational Sciences [NCATS]
NIH Chemical Genomics Center [NCGC]
U.S. Environmental Protection Agency [EPA]
National Institutes of Environmental Health Sciences [NIEHS]
National Toxicology Program [NTP]
U.S. Food and Drug Administration [FDA]
Compound auto fluorescence often interferes with screening of the compound library against various biological targets and signaling pathways. Some of these compounds may have fluorophoric properties. Such properties may interfere with the assay outputs resulting in false positives and/or negatives. To decrease such complications and ensure the compound activities are relevant in terms of biological response, the Tox21 10K compound library was screened for auto fluorescence.
From the fluorophores used as reporter signals in our screening assays, the auto fluorescence equivalencies of compounds against three fluorophores have been evaluated: Triamterene, Fluorescein and Rose Bengal sodium for blue, green and red fluorescence, respectively. The fluorescence intensities were measured using Excitation/Emission wavelengths at 405/460nm, 485/535nm and 540/590nm for blue, green and red labels, respectively. This assay includes the red fluorescence data.
Tox21 Assay Protocol Summary:
2,000 HEK293 cells in 5 uL of culture medium containing 10% dialyzed FBS per well were dispensed into black wall/clear bottom 1536-well plates using a Multidrop Combi Dispenser (Thermo Scientific). The assay plates were incubated for 4-5 hr at 37C to allow cell attachment to the well bottom, followed by the transfer of 23 nL compound or DMSO vehicle by a pintool work station (Kalypsys, San Diego, CA). After the assay plates were incubated overnight at 37C and 5% CO2, fluorescence intensities in the assay plates were measured by an Envision (PerkinElmer, Shelton, CT) plate reader using three labels for measuring blue, green and red fluorescence at […] 460, 535 and 590nm respectively.
Background: In qHTS, concentration-response curves come from the screen itself.
Regarding `N#[N+]c1ccc2c(S(=O)(=O)[O-])cccc2c1O`, the compound was called inactive.
On to `CCOC(=O)c1ccc(I)cc1`, for which the call was inactive.
Same read-out and setting: to `CCOc1cccc(-n2cc(C(=O)N3CCN(c4cc(C(=O)O)c5ccccc5c4)CC3)nc2-c2ccc(C)cc2)c1` belongs “inactive”; to `Oc1cccc(Nc2ccccc2)c1`, “inactive”; to `CC1=C(CC=O)C(C)(C)CCC1`, “inactive”.
Still for that read-out and setting: to `CC(C)(c1ccccc1)c1ccccc1` belongs “inactive”; to `O=C1NCCN1CCO`, “inactive”; to `O=C(O)CCC(=O)C(=O)O`, “inactive”.
Consider `Oc1cc2c(cc1O)[C@H]1c3ccc(O)c(O)c3OC[C@@]1(O)C2`, for which the compound was classed as inactive.
Same read-out and setting: to `C[C@]1(Cn2ccnn2)[C@H](C(=O)O)N2C(=O)C[C@H]2S1(=O)=O` belongs “inactive”.
On to `C/C=C(/C(=C/C)c1ccc(O)cc1)c1ccc(O)cc1`, for which the fluorescence, % of fluorescent control was 0.023% [at 18.6 µM] (inactive).
In the case of `CCCCC(CC)CN` (stereo not given), the compound was called inactive.
The same measure, in the same setting: the value for `CC1CC(C)C(=O)C1=O` (stereo not given) was “inactive”; that for `C1C[C@@H]2[C@H]3CC[C@H](C3)[C@@H]2C1` was “inactive”; that for `Brc1cc(Br)c(Oc2cc(Br)c(Br)cc2Br)cc1Br` was “inactive”.
Still for that read-out and setting: to `C=C1C[C@@]23CC[C@H]4[C@@](C)(CCC[C@@]4(C)C(=O)O[C@@H]4O[C@H](CO)[C@@H](O)[C@H](O)[C@H]4O)[C@@H]2CC[C@]1(O[C@@H]1O[C@H](CO)[C@@H](O)[C@H](O[C@@H]2O[C@H](CO)[C@@H](O)[C@H](O)[C@H]2O)[C@H]1O[C@@H]1O[C@H](CO)[C@@H](O)[C@H](O)[C@H]1O)C3` belongs “inactive”; to `Cc1ccc(C(C)(C)O)cc1`, “inactive”.
Same read-out and setting: the value for `Nc1nnc(-c2ccc([N+](=O)[O-])o2)o1` was “inactive”; that for `O[C@@H]1CO[C@H]2[C@@H]1OC[C@@H]2O` was “inactive”; that for `COc1cc(Nc2c(C#N)cnc3cc(OCCCN4CCN(C)CC4)c(OC)cc23)c(Cl)cc1Cl` was “inactive”.
In the case of `C[C@@H](CN(C)C)CN1c2ccccc2Sc2ccccc21`, the fluorescence, % of fluorescent control is -0.0905% [at 18.6 µM] (inactive).
For `CCC1CO1` (stereo not given), the compound was called inactive.
The same measure, in the same setting: to `C=Cc1ccc(S(=O)(=O)O)cc1` belongs “inactive”; to `O=c1c(O)c(-c2ccc(O)cc2)oc2cc(O)cc(O)c12`, “inactive”.
On the same count and under the same terms, the value for `CC(=O)OCC(=O)NCCCOc1cccc(CN2CCCCC2)c1` was “inactive”; that for `Brc1cc2ccccc2c2ccccc12` was “inactive”.
On the same count and under the same terms, the value for `CCCCCC#CC(=O)OC` was “inactive”; that for `N#CCCN(CCO)CCO` was “inactive”.
In the case of `CCN(CC)CCNC(=O)COc1ccc(OC)cc1`, the compound was called inactive.
Regarding `CCOc1ccccc1O[C@H](c1ccccc1)[C@H]1CNCCO1`, the compound was called inactive.
The same measure, in the same setting: to `CC(C)=CC(=O)C=C(C)C` belongs “inactive”; to `C=C(C)C(=O)OCCCCCCCCCCCCC`, “inactive”.
For the compound `CC(CN(C)C)C(C)(O)Cc1ccc(Cl)cc1` (stereo not given), the compound was called inactive.
On the same count and under the same terms, the value for `Nc1nc2ccc([N+](=O)[O-])cc2s1` was “inactive”; that for `CCC(=O)C1CC(C(C)C)CC=C1C` (stereo not given) was “inactive”.
Still for that read-out and setting: the value for `Cc1cc(C)c(N)cc1C` was “inactive”.
The same measure, in the same setting: to `COc1ccccc1NC(=O)c1cc2ccccc2cc1O` belongs “inactive”.
As to `C=C1c2cccc(O)c2C(O)=C2C(=O)[C@]3(O)C(O)=C(C(N)=O)C(=O)[C@@H](N(C)C)[C@@H]3[C@@H](O)[C@H]12`, the fluorescence, % of fluorescent control is 0.604% [at 18.6 µM] (inactive).
As to `CCC(=O)OC`, the compound was called inactive.
The same measure, in the same setting: the value for `CN1C(=O)c2ccccc2C1=O` was “inactive”.
